Values joined by “and” are separate entries in the source; they are usually repeats but may differ in a detail not shown here. Equal entries are not always repeated. Results filed as inconclusive are left out. Active and inactive are the calls of the source. Unless noted, the call rests on the fitted dose curve.
Experiments:
[1] = biological target: Estrogen receptor (Homo sapiens) (UniProt P03372); assay: qHTS assay for small molecule agonists of estrogen receptor alpha signaling (AID 588514);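 further: 0% = vehicle only and 100% = reference agonist; nearly all actives have a fitted effect of over 70% in size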
Summary of the method: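 EC50 and efficacy came from Hill fits of beta-lactamase reporter signal (CCF4 dye, 2 h at room temperature) scaled between DMSO and 20 nM 17-beta-estradiol. Agonist mode: HEK293 ER-alpha-UAS-bla cells in charcoal/dextran-stripped serum medium, 18 h compound exposure at 37 C.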

[2] = biological target: Bile acid receptor (Homo sapiens) (UniProt Q96RI1); assay: qHTS assay for small molecule antagonists of farnesoid X receptor signaling (AID 588526); further: on the % scale 0 is the no-effect control and ±100 the full control effect
Summary of the method: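 Antagonist mode: titrated compounds tested against chenodeoxycholic acid stimulation (normalized to 50 uM CDCA and DMSO) in GeneBLAzer HEK293T cells for 16 h. Beta-lactamase read by CCF4 fluorescence; IC50 from Hill fits.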

[3] = biological target: Glucocorticoid receptor (Homo sapiens) (UniProt P04150); assay: qHTS assay for small molecule agonists of glucocorticoid receptor signaling (AID 588532; active means well fitted curve in the direction sought with a large enough effect in the signal ratio, with a control signal flat; the % refers to the signal ratio;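 further: 100% = dexamethasone at 0.1 µM and 0% = DMSO only wells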); conditions: HeLa MMTV-bla, beta-lactamase ratio, agonist, 18 h; stronger effect = higher value; percent of dexamethasone control, DMSO zero
Summary of the method: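 MMTV-bla HeLa beta-lactamase reporter cells in 1% charcoal/dextran FBS medium, compounds up to 92 uM for 18 h at 37 C, CCF4 readout; normalized to 0.1 uM dexamethasone (100%), EC50 and efficacy from Hill fits.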

[4] = biological target: Glucocorticoid receptor (Homo sapiens) (UniProt P04150); assay: qHTS assay for small molecule antagonists of glucocorticoid receptor signaling (AID 588533; active means well fitted inhibition curve with a large enough effect in the signal ratio, with a control signal flat, not every such curve was filed as active; the % refers to the signal ratio; further: on the % scale 0 is the no-effect control and ±100 the full control effect)
Summary of the method: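 Antagonist-mode qHTS: compound titrations added to GRE-bla HeLa cells, then dexamethasone 2 nM final; 18 h, 37 C. CCF4 FRET fluorescence normalized to dexamethasone and DMSO; IC50 from Hill fit.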

[5] = qHTS assay for small molecule antagonists of peroxisome proliferator-activated receptor delta signaling (AID 588535; active means well fitted inhibition curve with a large enough effect in the signal ratio, with a control signal flat, not every such curve was filed as active; the % refers to the signal ratio;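 on max response: cells co-treated with a PPAR-delta agonist as stimulator during compound exposure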); conditions: HEK293T PPARd-UAS-bla, beta-lactamase FRET ratio, 18 h; 460 nm channel
Summary of the method: (§1)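 Fluorescence from CCF4-loaded GeneBLAzer PPAR-delta-UAS-bla HEK293T cells (2 hrs RT loading) quantified reporter inhibition after an 18 hr, 37 C compound exposure across a titration.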

[6] = biological target: Peroxisome proliferator-activated receptor delta (Homo sapiens) (UniProt Q03181); assay: as above
Summary of the method: as §1

[7] = biological target: Peroxisome proliferator-activated receptor gamma (Homo sapiens) (UniProt P37231); assay: qHTS assay for small molecule agonists of peroxisome proliferator-activated receptor gamma signaling (AID 588536; active means well fitted curve in the direction sought with a large enough effect in the signal ratio, with a control signal flat, not every such curve was filed as active; the % refers to the signal ratio;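 further: 0% = DMSO basal wells and 100% = rosiglitazone at 2 µM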)
Summary of the method: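 Using GeneBLAzer HEK293 cells, response was quantified by CCF4 fluorescence and normalized between basal DMSO (0%) and rosiglitazone 2 uM (100%); curves yielded half-maximal stimulation concentration and efficacy.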

[8] = biological target: Peroxisome proliferator-activated receptor gamma (Homo sapiens) (UniProt P37231); assay: qHTS assay for small molecule antagonists of peroxisome proliferator-activated receptor gamma signaling (AID 588537; active means well fitted inhibition curve with a large enough effect in the signal ratio, with a control signal flat, not every such curve was filed as active; the % refers to the signal ratio;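 further: reporter cells co-stimulated with 50 nM rosiglitazone agonist during compound treatment; % of control where 0% means no effect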)
Summary of the method: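 Fluorescence at 460 and 530 nm (405 nm excitation) reported beta-lactamase cleavage of CCF4 after 2 h room-temperature loading. HEK293 reporter cells in 1% charcoal/dextran-treated FBS had received compound and rosiglitazone for 16 h.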

[9] = biological target: Vitamin D3 receptor (Homo sapiens) (UniProt P11473); assay: qHTS assay for small molecule antagonists of vitamin D receptor signaling (AID 588541);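 further: receptor activated by calcitriol during compound treatment; series mostly up to about 77 µM; on the % scale 0 is the no-effect control and ±100 the full control effect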
Summary of the method: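 VDR-UAS-bla HEK293T cells in 2% charcoal-stripped FBS were stimulated with 1-alpha,25-dihydroxyvitamin D3 (3 nM final) plus compound for 16 h at 37 C. The beta-lactamase CCF4 readout was normalized to 50 nM agonist and DMSO, and Hill fits gave IC50.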

[10] = biological target: Vitamin D3 receptor (Homo sapiens) (UniProt P11473); assay: qHTS assay for small molecule agonists of vitamin D receptor signaling (AID 588543);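 further: 0% = DMSO basal and 100% = reference agonist control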
Summary of the method: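 β-lactamase reporter, VDR-UAS-bla HEK293T, agonist mode. Cells plated 5 h at 37 °C, compound titration 16 h at 37 °C, CCF4 dye 2 h RT, ratio 460/530 nm. Hill fit → EC50, efficacy vs 50 nM 1α,25-(OH)2D3.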

[11] = qHTS assay for small molecule agonists of retinoid X receptor alpha signaling (AID 588544); conditions: HEK293T RXRa-UAS-bla, beta-lactamase reporter, 18 h; 530 nm emission;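 on activation: 0% = DMSO basal wells and 100% = reference agonist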
[12] = biological target: Retinoic acid receptor RXR-alpha (Homo sapiens) (UniProt P19793); assay: as above
[13] = biological target: Thyroid hormone receptor beta (Homo sapiens) (UniProt P10828); assay: qHTS assay for small molecule agonists of thyroid hormone receptor beta signaling (AID 588545)
Summary of the method: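 Agonist activity was read as beta-lactamase CCF4 fluorescence (405 ex, 460/530 em), scaled between DMSO (0%) and 10 nM T3 (100%), then Hill-fitted for EC50 and efficacy. HEK 293 TR-UAS-bla cells in 2% charcoal/dextran FBS medium were exposed 18 h at 37 C.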

[14] = qHTS assay for small molecule antagonists of retinoid X receptor alpha signaling (AID 588546; active means well fitted inhibition curve with a large enough effect in the signal ratio, with a control signal flat, not every such curve was filed as active; the % refers to the signal ratio;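 further: cells stimulated with 9-cis-retinoic acid as agonist; on the % scale 0 is the no-effect control and ±100 the full control effect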); conditions: HEK293T RXRa-UAS-bla, beta-lactamase ratio, antagonist mode; measured here: W530 green channel, cytotoxicity proxy
Summary of the method: (§2)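 Beta-lactamase reporter inhibition, read as CCF4 fluorescence ratio (ex 405, em 460/530 nm) after 2 h at RT. HEK293T UAS-bla cells, 2500/well, were stimulated with 9-cis-RA at 500 or 100 nM final alongside test compound for 18 h at 37 C.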

[15] = biological target: Retinoic acid receptor RXR-alpha (Homo sapiens) (UniProt P19793); assay: as above; conditions: HEK293T RXRa-UAS-bla, beta-lactamase ratio, antagonist mode
Summary of the method: as §2

[16] = qHTS assay for small molecule agonists of the antioxidant response element (ARE) signaling pathway (AID 651741; active means well fitted activation curve with a large enough effect in the signal ratio; the % refers to the signal ratio; further: potency means the concentration at half of the fitted maximal effect; on activation: % of control where 0% means no effect)
Summary of the method: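 Stably integrated ARE-beta-lactamase reporter HepG2 cells; 16 h compound incubation, 37 C; LiveBLAzer FRET substrate 2 h at room temperature; fluorescence intensity.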

[17] = qHTS assay for small molecule activators of the nuclear factor-kappa B (NF-kB) signaling pathway (AID 651749; active means well fitted activation curve with a large enough effect in the signal ratio; the % refers to the signal ratio; further: series mostly up to about 77 µM; % of control where 0% means no effect); conditions: NF-kB-bla ME-180 cells, beta-lactamase FRET ratio, 16 h; activation: stronger effect = higher value
Summary of the method: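 In this qHTS format, compounds acting as activators increase NF-kB-driven beta-lactamase in ME-180 cells, measured as disrupted FRET after 16 hr exposure at 37C and 5% CO2.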

[18] = qHTS assay for environmental chemicals that activate the Aryl hydrocarbon Receptor (AhR) signaling pathway (AID 651777; active means well fitted curve in the direction sought with a large enough effect; an effect the other way counts as inactive or inconclusive; further: % of control where 0% means no effect; nearly all actives have a fitted effect of over 15% in size); conditions: 1A2-DRE human hepatoma cells, luciferase, 24 h; activation: stronger effect = higher value
Summary of the method: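 Induction of CYP1A2 transcription through AhR is detected by luciferase in 1A2-DRE hepatoma cells. Compounds or DMSO act for 24 hr at 37 C before a 30 min One-Glo step at room temperature.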

[19] = biological target: Peroxisome proliferator-activated receptor alpha (Homo sapiens) (UniProt Q07869); assay: qHTS assay for small molecule agonists of the peroxisome proliferator-activated receptor alpha (PPARalpha) signaling pathway (AID 651778; active means well fitted curve in the direction sought with a large enough effect; an effect the other way counts as inactive or inconclusive; further: % of control where 0% means no effect); conditions: PathHunter PPARalpha complementation, chemiluminescence, 6 h; stronger effect = higher value
Summary of the method: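 Enzyme-fragment complementation assay in which ligand-bound PPARalpha translocates and forms an active enzyme that generates chemiluminescence. Cells were plated overnight, exposed to compound for 6 hr at 37 C, and then given detection reagent for 60 min at room temperature.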

[20] = qHTS assay for small molecule agonists of the antioxidant response element (ARE) signaling pathway measured by Nrf2-dependant transcriptional activity - cell viability counter screen (AID 720653; active means well fitted curve in the direction sought with a large enough effect in the repeat runs; an effect the other way counts as inactive or inconclusive; further: on the % scale 0 is the no-effect control and ±100 the full control effect); conditions: ARE-bla HepG2 viability, CellTiter-Glo ATP luminescence, 16 h; max response: stronger effect = lower value
Summary of the method: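 ARE-bla HepG2 cells treated with compounds for 16 h at 37C; this counter screen measures viability as intracellular ATP by CellTiter-Glo luminescence after 30 min at room temperature.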

[21] = qHTS assay for cell viability of HEK293 cells (AID 743288; active means well fitted curve in the direction sought with a large enough effect; an effect the other way counts as inactive or inconclusive; further: on the % scale 0 is the no-effect control and ±100 the full control effect; nearly all actives have a fitted effect of over 50% in size); conditions: ATP luminescence (CellTiter-Glo), 18 h; max response: stronger effect = lower value
Summary of the method: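 ATP luminescence (CellTiter-Glo) reports metabolically competent cell number after parental HEK293 cells, 2,000/well, were treated with DMSO-dissolved compounds for 18 h at 37 C; reagent incubation 30 min, room temperature.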

[22] = qHTS assay for cell viability of the p53RE-bla HCT-116 cell line (AID 743292; active means well fitted curve in the direction sought with a large enough effect; an effect the other way counts as inactive or inconclusive; further: on the % scale 0 is the no-effect control and ±100 the full control effect; nearly all actives have a fitted effect of over 55% in size)
Summary of the method: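 In this qHTS counter-screen, metabolically competent p53RE-bla HCT-116 cells were counted via their ATP content. Compounds were applied for 16 h at 37 C and luciferase-coupled luminescence was measured.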

[23] = qHTS for Inhibitors of the Functional Ribonucleoprotein Complex (vRNP) of Lassa (LASV) Arenavirus: LASV Primary Screen - GLuc reporter signal (AID 1347082; calls by dose curve; tested in HEK293 reporter line; further: series mostly up to about 57 µM; on the % scale 0 is the no-effect control and ±100 the full control effect; nearly all actives have a fitted effect of over 60% in size)
[24] = qHTS for Inhibitors of the Functional Ribonucleoprotein Complex (vRNP) of Lassa (LASV) Arenavirus: Viability assay - alamar blue signal for LASV Primary Screen (AID 1347083; calls by dose curve; tested in HEK293 reporter line; further: series mostly up to about 57 µM; on the % scale 0 is the no-effect control and ±100 the full control effect; nearly all actives have a fitted effect of over 80% in size)
[25] = qHTS for Inhibitors of the Functional Ribonucleoprotein Complex (vRNP) of Lymphocytic Choriomeningitis Arenaviruses (LCMV): Viability assay - alamar blue signal for LCMV Primary Screen (AID 1347085; calls by dose curve; tested in HEK293 reporter line; further: series mostly up to about 57 µM; on the % scale 0 is the no-effect control and ±100 the full control effect; nearly all actives have a fitted effect of over 80% in size)
[26] = biological target: Nucleoprotein (Lymphocytic choriomeningitis virus (strain Armstrong)) (UniProt P09992); assay: qHTS for Inhibitors of the Functional Ribonucleoprotein Complex (vRNP) of Lymphocytic Choriomeningitis Arenaviruses (LCMV): LCMV Primary Screen - GLuc reporter signal (AID 1347086); further: series mostly up to about 57 µM; on the % scale 0 is the no-effect control and ±100 the full control effect; nearly all actives have a fitted effect of over 70% in size
[27] = biological target: Nuclear receptor subfamily 1 group I member 2 (Rattus norvegicus) (UniProt Q9R1A7); assay: qHTS assay for small molecule activators of the rat pregnane X receptor (rPXR) signaling pathway (AID 651751; call rule not given here; further: 0% is about no effect); conditions: rPXR reporter cells, luciferase (One-Glo), 24 h
[28] = qHTS assay for small molecule activators of the human pregnane X receptor (PXR) signaling pathway (AID 720659; call rule not given here; further: 0% is about no effect)
[29] = biological target: Peroxisome proliferator-activated receptor delta (Homo sapiens) (UniProt Q03181); assay: qHTS assay for small molecule agonists of peroxisome proliferator-activated receptor delta signaling (AID 588534);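 further: 0% = DMSO basal wells and 100% = positive control agonist at 10 µM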
Summary of the method: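 Agonist-mode beta-lactamase reporter readout (CCF4 dye, 2 h at RT) after 18 h at 37 °C exposure to a titration; Hill-equation fitting gave EC50 and maximal response.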

[30] = biological target: Bile acid receptor (Homo sapiens) (UniProt Q96RI1); assay: qHTS assay for small molecule agonists of farnesoid X receptor signaling (AID 588527); conditions: HEK293T FXR-UAS-bla, beta-lactamase ratio, 16 h; activation: stronger effect = higher value;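 further: series mostly up to about 77 µM; 0% = vehicle basal and 100% = reference agonist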
Summary of the method: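 Quantitative HTS used FXR-UAS-bla HEK293T cells with 16 h compound incubation at 37 C. EC50 values came from concentration-response curves normalized to chenodeoxycholic acid.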

[31] = biological target: Ubiquitin carboxyl-terminal hydrolase 1 (Homo sapiens) (UniProt O94782); assay: Inhibitors of USP1/UAF1: Pilot qHTS (AID 504865; active means well fitted curve in the direction sought with a large enough effect; an effect the other way counts as inactive or inconclusive;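 further: rhodamine fluorescence freed from ubiquitin-rhodamine substrate followed over time; top concentration of the series differs between compounds; on the % scale 0 is the no-effect control and ±100 the full control effect; nearly all actives have a fitted effect of over 35% in size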)
Summary of the method: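 1nM USP1/UAF1 + cpd, 15 min RT; start w/ Ub-Rho 150nM final; kinetic FL 480/540 nm, 6 reads q60 s. Buffer 50mM HEPES pH 7.8, 0.5mM EDTA, 1mM TCEP, 0.01% Tween-20, 0.1 mg/ml BSA.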

[32] = biological target: Estrogen receptor (Homo sapiens) (UniProt P03372); assay: qHTS assay for small molecule antagonists of estrogen receptor alpha signaling (AID 588513; active means well fitted curve in the direction sought with a large enough effect in the signal ratio, with a control signal flat, not every such curve was filed as active; the % refers to the signal ratio; further: on the % scale 0 is the no-effect control and ±100 the full control effect)
Summary of the method: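 Beta-lactamase reporter, antagonist mode, HEK 293 GripTite cells; 0.5nM E2 stimulus, 18 h, 37 C; CCF4 dye 2 h RT; fluorescence. IC50 and efficacy from Hill fits, normalized to E2 and DMSO.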

[33] = biological target: Voltage-gated inwardly rectifying potassium channel KCNH2 (Homo sapiens) (UniProt Q12809); assay: qHTS Assay for Small Molecule Inhibitors of the Human hERG Channel Activity (AID 588834; active means well fitted curve in the direction sought with a large enough effect; an effect the other way counts as inactive or inconclusive;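 further: top concentration of the series differs between compounds; on the % scale 0 is the no-effect control and ±100 the full control effect; lower thallium flux fluorescence means stronger hERG block; nearly all actives have a fitted effect of over 50% in size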)
Summary of the method: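 Thallium-flux (FluxOR) read-out on FDSS: fluorescence read 10 s before and 2 min after stimulation buffer. hERG-BacMam-transduced U2OS cells, compound exposure about 10 min. AC50 by standard Hill equation.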

[34] = qHTS assay for small molecule agonists of the antioxidant response element (ARE) signaling pathway measured by Nrf2-dependant transcriptional activity (AID 720636; active means well fitted curve in the direction sought with a large enough effect in the repeat runs; an effect the other way counts as inactive or inconclusive;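 further: HepG2 cells with an ARE-driven luciferase reporter; % of control where 0% means no effect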)
Summary of the method: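 We exposed ARE-luc HepG2 cells, seeded in assay medium with 1% dialyzed FBS and allowed 6 hr to adhere, to test compounds overnight (16 hr, 37 C) before measuring luciferase with ONE-Glo.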

Chain of Nucleoprotein (Lymphocytic choriomeningitis virus (strain Armstrong)) (P09992 whole entry, looked up): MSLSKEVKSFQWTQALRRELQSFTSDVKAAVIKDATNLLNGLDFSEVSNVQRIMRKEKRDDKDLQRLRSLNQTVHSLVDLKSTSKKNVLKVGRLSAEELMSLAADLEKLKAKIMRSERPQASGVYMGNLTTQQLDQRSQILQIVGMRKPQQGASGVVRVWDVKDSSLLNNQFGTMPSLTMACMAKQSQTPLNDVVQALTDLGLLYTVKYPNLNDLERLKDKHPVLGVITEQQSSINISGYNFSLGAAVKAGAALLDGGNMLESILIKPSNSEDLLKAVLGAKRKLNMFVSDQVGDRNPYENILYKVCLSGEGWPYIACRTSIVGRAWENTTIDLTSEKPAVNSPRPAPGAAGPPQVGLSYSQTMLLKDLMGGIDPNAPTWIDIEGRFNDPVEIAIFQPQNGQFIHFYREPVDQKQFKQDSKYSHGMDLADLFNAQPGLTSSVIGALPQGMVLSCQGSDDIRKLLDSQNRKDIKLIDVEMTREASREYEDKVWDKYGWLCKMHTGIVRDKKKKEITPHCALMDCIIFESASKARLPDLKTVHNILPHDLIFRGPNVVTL
Chain of Bile acid receptor (Homo sapiens) (Q96RI1 whole entry, looked up): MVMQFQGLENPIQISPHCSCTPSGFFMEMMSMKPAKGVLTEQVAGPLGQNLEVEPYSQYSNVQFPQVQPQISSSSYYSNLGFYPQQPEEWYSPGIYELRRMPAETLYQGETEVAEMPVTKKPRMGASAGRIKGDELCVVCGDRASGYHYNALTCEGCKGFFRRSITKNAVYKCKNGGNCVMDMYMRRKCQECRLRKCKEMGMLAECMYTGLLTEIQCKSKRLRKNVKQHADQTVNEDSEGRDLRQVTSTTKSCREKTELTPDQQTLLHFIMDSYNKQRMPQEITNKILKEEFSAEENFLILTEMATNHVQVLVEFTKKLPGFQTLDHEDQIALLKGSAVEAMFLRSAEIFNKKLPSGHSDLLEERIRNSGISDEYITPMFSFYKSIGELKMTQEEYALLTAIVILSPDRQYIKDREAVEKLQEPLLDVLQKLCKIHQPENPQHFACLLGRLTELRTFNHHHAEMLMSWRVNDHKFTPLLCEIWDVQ
Chain of Peroxisome proliferator-activated receptor delta (Homo sapiens) (Q03181 whole entry, looked up): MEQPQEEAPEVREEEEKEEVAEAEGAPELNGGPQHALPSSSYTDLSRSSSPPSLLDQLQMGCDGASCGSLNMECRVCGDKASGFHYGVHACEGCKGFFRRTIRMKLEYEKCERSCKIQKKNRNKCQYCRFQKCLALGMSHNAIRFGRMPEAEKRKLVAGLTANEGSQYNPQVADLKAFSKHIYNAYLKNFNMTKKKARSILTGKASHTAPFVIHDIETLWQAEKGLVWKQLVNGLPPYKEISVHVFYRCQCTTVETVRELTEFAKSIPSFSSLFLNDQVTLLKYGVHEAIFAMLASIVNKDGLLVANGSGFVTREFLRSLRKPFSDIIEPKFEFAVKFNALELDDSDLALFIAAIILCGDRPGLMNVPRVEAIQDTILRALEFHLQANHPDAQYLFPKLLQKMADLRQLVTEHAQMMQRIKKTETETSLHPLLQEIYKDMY
Chain of Glucocorticoid receptor (Homo sapiens) (P04150 whole entry, looked up): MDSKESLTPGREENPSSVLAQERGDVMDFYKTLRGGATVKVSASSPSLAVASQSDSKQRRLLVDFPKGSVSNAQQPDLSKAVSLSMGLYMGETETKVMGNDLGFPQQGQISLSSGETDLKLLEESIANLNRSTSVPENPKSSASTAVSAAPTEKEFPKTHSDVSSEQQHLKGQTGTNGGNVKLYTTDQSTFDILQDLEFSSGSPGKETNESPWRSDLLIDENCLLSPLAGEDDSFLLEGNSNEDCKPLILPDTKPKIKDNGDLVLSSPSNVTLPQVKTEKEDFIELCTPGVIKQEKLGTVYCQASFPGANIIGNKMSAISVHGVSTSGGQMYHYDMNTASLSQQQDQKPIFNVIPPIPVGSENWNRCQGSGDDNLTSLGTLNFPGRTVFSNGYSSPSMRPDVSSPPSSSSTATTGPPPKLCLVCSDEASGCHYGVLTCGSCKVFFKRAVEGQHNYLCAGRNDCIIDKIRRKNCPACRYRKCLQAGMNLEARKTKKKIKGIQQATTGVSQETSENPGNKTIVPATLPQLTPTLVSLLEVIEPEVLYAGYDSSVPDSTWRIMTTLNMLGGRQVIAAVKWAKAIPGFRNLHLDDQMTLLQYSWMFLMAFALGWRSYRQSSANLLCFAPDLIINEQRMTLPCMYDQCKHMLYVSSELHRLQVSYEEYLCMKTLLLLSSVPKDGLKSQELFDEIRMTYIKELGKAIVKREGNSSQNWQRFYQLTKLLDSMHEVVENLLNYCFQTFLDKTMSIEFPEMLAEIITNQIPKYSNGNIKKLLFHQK
Chain of Estrogen receptor (Homo sapiens) (P03372 whole entry, looked up): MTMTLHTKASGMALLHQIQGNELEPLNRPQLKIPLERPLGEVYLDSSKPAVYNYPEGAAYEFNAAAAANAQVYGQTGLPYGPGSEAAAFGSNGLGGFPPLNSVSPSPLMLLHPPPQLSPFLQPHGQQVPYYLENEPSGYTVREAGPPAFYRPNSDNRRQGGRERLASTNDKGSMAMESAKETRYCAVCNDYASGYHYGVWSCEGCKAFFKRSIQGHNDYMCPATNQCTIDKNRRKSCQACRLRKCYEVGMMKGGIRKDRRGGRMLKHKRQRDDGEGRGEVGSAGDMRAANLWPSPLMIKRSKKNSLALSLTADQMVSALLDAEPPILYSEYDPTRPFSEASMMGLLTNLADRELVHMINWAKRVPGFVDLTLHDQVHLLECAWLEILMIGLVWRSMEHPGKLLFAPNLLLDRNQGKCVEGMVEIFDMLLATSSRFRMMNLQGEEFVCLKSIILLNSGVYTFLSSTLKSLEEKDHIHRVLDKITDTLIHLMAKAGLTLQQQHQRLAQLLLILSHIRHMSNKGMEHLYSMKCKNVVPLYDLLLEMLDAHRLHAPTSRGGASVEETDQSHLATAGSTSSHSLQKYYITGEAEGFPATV
Chain of Vitamin D3 receptor (Homo sapiens) (P11473 whole entry, looked up): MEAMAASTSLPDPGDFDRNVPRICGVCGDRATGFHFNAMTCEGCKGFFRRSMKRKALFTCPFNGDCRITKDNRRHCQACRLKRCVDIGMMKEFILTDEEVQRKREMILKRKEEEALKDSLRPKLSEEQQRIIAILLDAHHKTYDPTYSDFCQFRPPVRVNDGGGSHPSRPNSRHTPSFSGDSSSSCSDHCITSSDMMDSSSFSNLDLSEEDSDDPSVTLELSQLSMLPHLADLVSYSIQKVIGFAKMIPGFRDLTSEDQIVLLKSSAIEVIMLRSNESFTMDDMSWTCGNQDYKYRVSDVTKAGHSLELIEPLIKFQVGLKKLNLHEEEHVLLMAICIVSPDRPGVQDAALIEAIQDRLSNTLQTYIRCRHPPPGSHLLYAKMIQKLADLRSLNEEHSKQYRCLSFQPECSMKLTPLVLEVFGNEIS
Chain of Retinoic acid receptor RXR-alpha (Homo sapiens) (P19793 whole entry, looked up): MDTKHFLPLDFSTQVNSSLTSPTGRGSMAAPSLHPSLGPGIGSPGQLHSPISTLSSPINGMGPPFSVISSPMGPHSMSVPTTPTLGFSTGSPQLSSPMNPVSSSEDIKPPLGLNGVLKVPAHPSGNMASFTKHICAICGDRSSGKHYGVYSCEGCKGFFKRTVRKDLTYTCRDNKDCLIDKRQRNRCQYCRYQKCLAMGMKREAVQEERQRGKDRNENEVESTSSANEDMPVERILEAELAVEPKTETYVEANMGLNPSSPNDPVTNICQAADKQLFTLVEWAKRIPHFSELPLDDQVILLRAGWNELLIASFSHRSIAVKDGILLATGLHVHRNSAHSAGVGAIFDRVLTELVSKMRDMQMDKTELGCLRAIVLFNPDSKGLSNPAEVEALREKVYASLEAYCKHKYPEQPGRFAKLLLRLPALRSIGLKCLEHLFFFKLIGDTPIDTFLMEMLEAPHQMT
Chain of Peroxisome proliferator-activated receptor gamma (Homo sapiens) (P37231 whole entry, looked up): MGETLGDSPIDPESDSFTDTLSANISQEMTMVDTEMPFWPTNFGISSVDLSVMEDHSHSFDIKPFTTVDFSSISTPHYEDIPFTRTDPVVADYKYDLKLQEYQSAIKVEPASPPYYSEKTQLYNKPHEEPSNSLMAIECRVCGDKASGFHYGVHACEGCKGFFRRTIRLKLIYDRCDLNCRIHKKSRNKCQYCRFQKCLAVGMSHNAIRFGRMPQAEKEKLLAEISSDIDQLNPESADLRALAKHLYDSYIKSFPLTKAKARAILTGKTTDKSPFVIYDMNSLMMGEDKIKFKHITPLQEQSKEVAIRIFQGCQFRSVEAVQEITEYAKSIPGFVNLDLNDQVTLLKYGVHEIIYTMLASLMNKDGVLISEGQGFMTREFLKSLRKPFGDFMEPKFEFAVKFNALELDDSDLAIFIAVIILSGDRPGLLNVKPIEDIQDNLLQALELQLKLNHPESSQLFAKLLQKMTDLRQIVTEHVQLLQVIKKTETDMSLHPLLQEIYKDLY
Chain of Thyroid hormone receptor beta (Homo sapiens) (P10828 whole entry, looked up): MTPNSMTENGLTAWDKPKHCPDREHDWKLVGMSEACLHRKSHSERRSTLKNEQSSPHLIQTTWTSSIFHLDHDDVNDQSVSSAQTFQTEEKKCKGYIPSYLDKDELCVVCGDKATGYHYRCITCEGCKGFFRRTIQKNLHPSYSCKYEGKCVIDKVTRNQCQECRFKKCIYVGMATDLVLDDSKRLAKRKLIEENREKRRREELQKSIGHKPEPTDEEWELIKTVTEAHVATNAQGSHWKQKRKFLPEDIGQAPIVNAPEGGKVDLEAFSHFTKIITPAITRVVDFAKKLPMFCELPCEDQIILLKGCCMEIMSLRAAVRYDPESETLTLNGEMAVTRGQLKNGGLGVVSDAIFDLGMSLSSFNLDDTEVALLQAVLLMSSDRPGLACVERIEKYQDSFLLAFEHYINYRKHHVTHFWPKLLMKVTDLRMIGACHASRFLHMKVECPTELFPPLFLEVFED

CCOP(=S)(OCC)SCSCC
inactive: Potency [1] | Potency [2] | activation [3] -1.34% | Potency [4] | outcome [6] | outcome [7] | Potency [8] | outcome [9] | Potency [10] | outcome [12] | Potency [13] | max response [15] -2.19% | Potency [16] | activation [17] -1.47% | activation [18] 2.07% | max response [19] -0.311% | max response [20] 6.11% | max response [21] -10.1% | outcome [22] | Potency [23] | Potency [24] | Potency [25] | Potency [26] | max response [27] 5.3% | outcome [28]
-8.57%: max response [11]
-4.53%: max response [14]
1.66%: max response [5]

CC(C)=CCCC(C)CCO (configuration not stated)
inactive: Potency [29] | Potency [23] | Potency [24] | Potency [25] | Potency [26]

CC1=C(/C=C/C(C)=C/C=C/C(C)=C\C=O)C(C)(C)CCC1
inactive: activation [30] 25.7% | Potency [23] | Potency [24] | Potency [25] | Potency [26]

CCCCC=O
inactive: activation [30] 1.59% | Potency [23] | Potency [24] | Potency [25] | Potency [26]

CCCCCCCCCCCCCCCCCC(N)=O
inactive: Potency [29] | Potency [23] | Potency [24] | Potency [25] | Potency [26]

C/C=C/C=C/CCCCCCCO
inactive: Potency [29] | Potency [23] | Potency [24] | Potency [25] | Potency [26]

c1ccc2c(c1)CN1CCCC1=N2
inactive: Potency [31] | Potency [23] | Potency [24] | Potency [25] | Potency [26]

C[C@H](CCC(=O)O)[C@H]1CC[C@H]2[C@@H]3CC[C@@H]4C[C@H](O)CC[C@]4(C)[C@H]3CC[C@]12C
active: Potency [16] 26.6 µM and 19.3 µM
inactive: Potency [32] | Potency [13] | Potency [33] | Potency [34] | Potency [23] | Potency [24] | Potency [25] | Potency [26]

O=C(Nc1ccccc1)Nc1ccccc1
inactive: Potency [29] | Potency [23] | Potency [24] | Potency [25] | Potency [26]

O=C1CCc2ccccc2O1
inactive: Potency [29] | Potency [23] | Potency [24] | Potency [25] | Potency [26]

— PubChem BioAssay (NCATS)
